Screens from PubChem.
HepG2 viability = qHTS for Inhibitors of TGF-b: Cytotox Counterscreen | Potency, µM (doses to about 46.1 µM), most hits filed as cytotoxic | 0.76% of 410,000 active | HepG2 CAGA-GFP viability, ATP luminescence, 18 h
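HepG2 CAGA-GFP cells (1000/well, DMEM with 1% FBS) received compound, then TGF-beta at 500 pg/mL final, and were incubated 18 hours at 37 degrees C. Viability was read by CellTiter-Glo luminescence. Media-only wells were set as complete cell-killing and DMSO as no toxicity.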
LDHA inh = qHTS assay for inhibitors of human lactate dehydrogenase; purified LDHA, NADH/diaphorase-resazurin fluorescence; hits give low values; L-lactate dehydrogenase A chain (Homo sapiens), P00338; activity change, % (values are at about 110 or 230 µM); 0.15% of 480,000 active; in the data active = activity change below about -30%; inconclusive = mostly about -25% to -30%
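Human LDH5 (2 nM) was incubated with 0.06 mM NADH and 0.2 mM pyruvate for 5 min at room temperature in Tris pH 7.4. Remaining NADH was coupled through diaphorase/resazurin, and resorufin fluorescence was read at 0 and 20 min.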
TGFb SMAD3 inh = qHTS for Inhibitors of TGF-b. HepG2 CAGA-GFP TGF-b/SMAD3 reporter, GFP fluorescence, 18 h; TGF-beta stimulated, 500 pg/mL final. 1.2% of 410,000 active. Potency, µM (titrated, usually from 46.1 µM), most hits filed as inhibitors. AID 588855, 2011; also: nearly all actives have a fitted effect of over 65% in size
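GFP signal (ex488/em500-530) from TGF-beta-stimulated HEPG2 CAGA-GFP cells, 500 pg/mL final, 18 h at 37 degrees C in DMEM plus 1% FBS, normalized to unstimulated and DMSO-stimulated controls.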
ATXN viability = Viability Counterscreen for Primary qHTS for Inhibitors of ATXN expression | S2 cells (HEK-293 line with an ATXN2-luciferase reporter) viability, CellTiter-Fluor protease fluorescence, 24 h | Potency, µM (series often up to 56.7 µM), actives largely listed as cytotoxic | 0.49% of 400,000 active; also: nearly all actives have a fitted effect of over 40% in size
mIDH1 inhibitor = qHTS for Inhibitors of mutant isocitrate dehydrogenase 1 (IDH1): qHTS. 0.093% of 390,000 active. Isocitrate dehydrogenase [NADP] cytoplasmic (Homo sapiens), O75874. Potency, µM (series often up to 76.6 µM), hits mostly inhibitors. IDH1-R132H enzyme, NADPH consumption, diaphorase/resazurin fluorescence; also: nearly all actives have a fitted effect of over 65% in size
Target sequence (O75874 whole entry R132H, stated change not applied): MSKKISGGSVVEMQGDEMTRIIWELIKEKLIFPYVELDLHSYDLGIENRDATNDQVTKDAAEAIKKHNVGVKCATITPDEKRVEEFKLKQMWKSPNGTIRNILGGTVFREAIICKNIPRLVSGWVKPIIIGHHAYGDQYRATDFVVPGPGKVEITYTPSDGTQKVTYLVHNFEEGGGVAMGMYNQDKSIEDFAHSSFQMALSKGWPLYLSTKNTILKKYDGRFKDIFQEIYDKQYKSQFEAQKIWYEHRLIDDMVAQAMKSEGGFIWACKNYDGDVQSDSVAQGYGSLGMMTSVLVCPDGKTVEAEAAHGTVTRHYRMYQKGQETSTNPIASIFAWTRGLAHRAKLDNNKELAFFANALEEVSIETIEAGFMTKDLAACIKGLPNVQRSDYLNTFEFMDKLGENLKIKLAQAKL
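IDH1-R132H (0.5 ug/mL) preincubated 30 min with compound, then NADPH (0.016 mM) and alpha-KG (2 mM) added; 80 min at RT, pH 7.5. Remaining NADPH coupled via diaphorase/resazurin to fluorescence (540/590 nm); concentration-response curves normalized to no-enzyme control.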
ATXN2 expr inh = Primary qHTS for Inhibitors of ATXN expression | Potency, µM (top dose mostly 57 µM), actives largely listed as inhibitors | HEK-293 ATXN2-luciferase reporter, luminescence, 24 h | 0.72% of 360,000 active; also: nearly all actives have a fitted effect of over 55% in size
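ATXN2-luciferase reporter cells (luciferase flanked by upstream and downstream ATXN2 gene portions) were treated 24 h at 37 °C with compounds at up to 57 uM. SteadyGlo luminescence gave expression; GF-AFC fluorescence gave viability.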
Each line names hits and unclear results; the compound was inactive in the other large screens; ! = repeats disagree. This is a sample that favours compounds with a hit; in the whole collection about 2.2% have one here. Unless noted, calls follow the shape of the dose curve; as a rule, active = well fitted curve in the direction sought with a large enough effect; inconclusive = small, poorly fitted or top-dose-only effect, or another doubt; inactive = no such curve, though single readings can be large; an effect the other way counts as inactive or inconclusive.

CN1c2ccccc2N(C)C1(C)c1ccccc1	TGFb SMAD3 inh inconclusive
O=C1COc2ccccc2C(c2nc3ccccc3[nH]2)N1C1CC1 (configuration not stated)	none (no result: HepG2 viability, TGFb SMAD3 inh, mIDH1 inhibitor)
CN(C)C(=S)N=c1ssc(=S)n1Cc1ccccc1	TGFb SMAD3 inh 2.24µM, ATXN viability inconclusive
Cc1ccc(-c2nnc3ccc(SCC(=O)N4CCCc5ccccc54)nn23)cc1	ATXN viability 8.91µM, mIDH1 inhibitor inconclusive, ATXN2 expr inh inconclusive
COC(=O)c1ccc(Cn2c(C)c(C(=O)NCc3ccc(C#N)cc3)sc2=O)o1	none (no result: mIDH1 inhibitor)
COCCNC(=O)c1onc(CSc2cccc(OC)c2)c1C(=O)NCCOC	HepG2 viability 1µM
C[C@@H]1CN([C@H](C)CO)C(=O)c2c(c3ccccc3n2C)-c2ccccc2CO[C@H]1CN(C)Cc1ccc(Oc2ccccc2)cc1	TGFb SMAD3 inh 15.8µM, ATXN viability inconclusive, ATXN2 expr inh inconclusive
Nc1c(N(CCC2=CCCCC2)C(=O)CCCOc2ccccc2)c(=O)[nH]c(=O)n1Cc1ccccc1	ATXN viability inconclusive
Cc1ccc(S(=O)(=O)N2CCOCC2)cc1C(=O)NC(=S)N1CC(C)CC(C)C1 (configuration not stated)	none
Cc1ccccc1NC(=O)N1CCNC(=O)C1CC(=O)Nc1cc(Cl)ccc1Cl (configuration not stated)	none
COc1cc(CN2CC(=O)N(c3ccc(C)c(Cl)c3)C2=S)cc(OC)c1OC	none
CSCC(=O)Nc1ccc(F)c(Cl)c1	none
CCOc1cc(/C=C/C(=O)Nc2ccc(C(=O)NCCN(CC)CC)cc2)ccc1OCC(C)C	HepG2 viability 13µM, TGFb SMAD3 inh inconclusive (no result: ATXN viability, ATXN2 expr inh)
O=C(Nc1ccc(OCC(F)(F)C(F)F)c(C(F)(F)F)c1)c1ccc(Cl)cc1	HepG2 viability 17.8µM, TGFb SMAD3 inh inconclusive, ATXN2 expr inh inconclusive
CCC1=C(c2ccc(C)cc2)S(=O)(=O)N=C1N1CCC(C(=O)NCc2ccc(C)cc2)CC1	TGFb SMAD3 inh inconclusive (no result: ATXN viability, ATXN2 expr inh)
CN(C)c1ccc(/C=C/c2cc[n+](C)c3ccc4ccccc4c23)cc1	TGFb SMAD3 inh 2µM (no result: ATXN viability, mIDH1 inhibitor, ATXN2 expr inh)
O=C(Nc1ccc(Cl)cc1)Nc1ccc(Cl)c(C(F)(F)F)c1	ATXN viability 15.8µM!, ATXN2 expr inh inconclusive (no result: HepG2 viability, LDHA inh, TGFb SMAD3 inh, mIDH1 inhibitor)
CCN1CCCC1CN(Cc1cc2ccc(C)cc2[nH]c1=O)C(=S)Nc1cccc(OC)c1 (configuration not stated)	none
COc1ccc(CCNC(=O)Cn2nc(-c3ccc(OC)cc3)ccc2=O)cc1	none (no result: HepG2 viability, TGFb SMAD3 inh, ATXN viability, mIDH1 inhibitor, ATXN2 expr inh)
COc1ccc(C(CC(=O)c2ccc(C)cc2)C(C#N)C#N)cc1OC (configuration not stated)	TGFb SMAD3 inh inconclusive, ATXN viability 30µM, ATXN2 expr inh inconclusive
Cc1cc(=O)n2nc(N3CCCC(C(=O)NCCCN4CCc5ccccc5C4)C3)sc2n1 (configuration not stated)	none
CC(C)CN(CC(C)C)S(=O)(=O)c1ccc(C(=O)Nc2sc3c(c2C(N)=O)CCN(C(C)C)C3)cc1	HepG2 viability 11.2µM, ATXN2 expr inh inconclusive (no result: ATXN viability)
Cc1noc(C)c1COC(=O)c1cc(S(=O)(=O)N2CCOCC2)ccc1Cl	none
CCCCCCCCCCCCCCCC[N+](C)(C)CCN(Cc1ccc(OC)cc1)c1ncccn1	HepG2 viability 10µM, TGFb SMAD3 inh inconclusive, ATXN viability 25µM!, ATXN2 expr inh 35µM!
